Laboratory results from PubChem BioAssay (NCI).
The panel holds about 83,000 compounds, 20% with a hit somewhere; the sample as a whole holds those more often.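 Note: values are percent growth. 100 is the growth of untreated cells, values between 100 and 0 indicate rising inhibition; between -100 and 0 indicates cell death.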 Unmarked numbers belong to inactive results. Active and inactive are the calls of the source. Rule for the calls: active = growth percent below 10; inactive = the rest.

How the values were obtained:
Assay in all cases: NCI-60 one-dose screen, 48 h (100 = growth as untreated, 0 = no growth, -100 = all killed)
Conditions in all cases: 10 µM unless noted
SR leukemia = system: SR leukemia
RPMI-8226 leukemia = system: RPMI-8226 leukemia
OVCAR-8 ovarian = system: OVCAR-8 ovarian
OVCAR-5 ovarian = system: OVCAR-5 ovarian
OVCAR-4 ovarian = system: OVCAR-4 ovarian
SK-OV-3 ovarian = system: SK-OV-3 ovarian
IGROV1 ovarian = system: IGROV1 ovarian
OVCAR-3 ovarian = system: OVCAR-3 ovarian
HS 578T breast = system: HS 578T breast
NCI/ADR-RES ovarian = system: NCI/ADR-RES ovarian
T-47D breast = system: T-47D breast
BT-549 breast = system: BT-549 breast
MDA-MB-435 melanoma = system: MDA-MB-435 melanoma
SW-620 colon = system: SW-620 colon
MCF7 breast = system: MCF7 breast
HCT-116 colon = system: HCT-116 colon
HCC-2998 colon = system: HCC-2998 colon
KM12 colon = system: KM12 colon

| SMILES | growth (SR leukemia) | growth (RPMI-8226 leukemia) | growth (OVCAR-8 ovarian) | growth (OVCAR-5 ovarian) | growth (OVCAR-4 ovarian) | growth (SK-OV-3 ovarian) | growth (IGROV1 ovarian) | growth (OVCAR-3 ovarian) | growth (HS 578T breast) | growth (NCI/ADR-RES ovarian) | growth (T-47D breast) | growth (BT-549 breast) | growth (MDA-MB-435 melanoma) | growth (SW-620 colon) | growth (MCF7 breast) | growth (HCT-116 colon) | growth (HCC-2998 colon) | growth (KM12 colon) |
| --- | --- | --- | --- | --- | --- | --- | --- | --- | --- | --- | --- | --- | --- | --- | --- | --- | --- | --- |
| CC(C)=CC(=O)OCC(=O)O[C@@H]1C[C@]2(C(C)C)O[C@@]1(C)[C@@H]1CC[C@@H](C)[C@H]1[C@@H]2OC(=O)/C=C/c1ccccc1 | 69.2% | 56% | 35.9% | 103% | 96.5% | 91.7% | 108% | 96.5% | -0.351% (active) | 30.6% | 65.1% | 37.7% | 91.7% | 87.1% | 71.5% | 72.2% | 90.7% | 89.4% |
| O=c1[nH]c(-c2ccccc2)nc2sc3cc(O)ccc3c12 | 54.2% | 82.3% | 100% | 115% | 80% | 97.9% | 74.1% | 93.4% | 89% | 95.5% | 93% | 82.3% | 85.9% | 101% | 73.8% | 92.5% | 95.9% | 87.6% |
| C#CCOc1cccc(Nc2ncnc3cc(NC(=O)C=C)ccc23)c1 | 13% | 13.3% | 4.37% (active) | 54.3% | 45.5% | 29.6% | 6.96% (active) | 6.09% (active) | 18.2% | 14.9% | 8.13% (active) | 7.82% (active) | -1.49% (active) | 12.1% | 20.4% | 2.37% (active) | 60.7% | 24.6% |
| CCC(=O)Oc1ccc(-c2ccccc2)cc1Br | 107% | 104% | 106% | 104% | 105% | 120% | 112% | 114% | 115% | 110% | 101% | 109% | 109% | 99.1% | 93.6% | 104% | 112% | 111% |
| CC/C(=C(/c1ccc(Cl)cc1)c1ccc(OCCN2CCCCC2)cc1)c1ccc(OC)cc1 | -22.2% (active) | -10.5% (active) | 65.9% | 65.4% | 69.3% | 94.9% | 80.5% | 66.4% | 85.3% | 71.8% | 32.3% | 78.2% | 65.6% | 39.1% | 15.3% | 46.9% | 71% | 39.1% |
| COc1ccc(/C=C/C(=O)c2ccc(Nc3ccnc4cc(Cl)ccc34)cc2)cc1 | -72.4% (active) | -32% (active) | 97.9% | 89.2% | 96.6% | 111% | 93.7% | 118% | 106% | 83.6% | 83.1% | 101% | 85.6% | 93.7% | 76.2% | 34% | 58.7% | 154% |
| Nc1c(C(=O)Nc2ccccc2C(F)(F)F)sc2nc3c(cc12)CCC3 | 86.6% | 110% | 100% | 103% | 101% | 87.7% | 105% | 113% | 95.1% | 101% | 67.4% | 115% | 92.8% | 96% | 95.8% | 107% | 94.6% | 113% |
| O=C(/C=C/c1ccco1)Nc1ncc(Cc2cccc(C(F)(F)F)c2)s1 | 9.93% (active) | 12.4% | 8.79% (active) | 30.3% | 4.64% (active) | 16.9% | 4.48% (active) | -33.3% (active) | 0.428% (active) | -4.7% (active) | 21.5% | 8.55% (active) | -49.6% (active) | 18.4% | 12.9% | 7.05% (active) | 12.2% | 4.7% (active) |
| NNc1nc(-c2cccnc2)nc2c1sc(=S)n2-c1ccccc1 | 88.3% | 106% | 92.8% | 102% | 100% | 79.6% | 97.9% | 93.1% | 112% | 102% | 62.9% | 72.7% | 112% | 102% | 92.5% | 76.4% | 108% | 102% |
| O=C1C(Cl)=C(Nc2ccc(S(=O)(=O)N3CCOCC3)cc2)C(=O)c2ccccc21 | -3.16% (active) | 21.2% | 70% | 38.1% | 86% | 81.3% | 62.5% | 72.8% | 79.2% | 90% | 69.8% | 45.9% | 88.1% | 32.5% | 58.9% | 4.7% (active) | 106% | 64.5% |
| CSc1nnc(-c2cc3c([nH]c4ccccc43)c(-c3cccc(O)c3)n2)n1-c1ccccc1 | 21.7% | 16.2% | 47.1% | 58.7% | 43.7% | 47.4% | 49.9% | -0.418% (active) | 25.1% | 56.6% | 44.9% | 37.6% | -49.9% (active) | 31.3% | 13.2% | 18.3% | 67.3% | 21.6% |
| COc1ccc(CNc2c3ccccc3nc3ccccc23)cc1 | 6.96% (active) | 15.8% | 27.7% | 46.4% | 40.3% | 53.8% | 27.2% | 48.1% | 58% | 38.8% | 44.9% | 80.1% | 40.2% | 25.6% | 12.6% | 9.53% (active) | 38.6% | 33.2% |
| O=c1[nH]c(Cc2nc3ccccc3s2)nc2cc(Br)ccc12 | 75.4% | 66.7% | 70.8% | 66.5% | 92.4% | 78.8% | 73.9% | 86.4% | 84.2% | 72.8% | 54.2% | 70.2% | 45.6% | 61.3% | 78.5% | 50.6% | 84.1% | 41.4% |
| Fc1cnccc1C1CC(c2ccc(N3CCNCC3)cc2)=NN1 (stereo unspecified) | 90.4% | 92.5% | 95.1% | 111% | 108% | 85% | 68% | 98.8% | 89.2% | 106% | 82.2% | 85.3% | 105% | 93.5% | 73% | 73.8% | 102% | 96.2% |
| COC(CC(F)F)c1cn(S(=O)(=O)c2ccc(C)cc2)c2ccccc12 (stereo unspecified) | 12.2% | 32.1% | 58.5% | 33.3% | 65.5% | 18.1% | 35.8% | 7.08% (active) | 32.5% | 36.3% | 30.8% | 34.9% | -43.8% (active) | 12.9% | 13.6% | 17.2% | 63.3% | 19.3% |
| O=c1c2ccccc2n2cnc3ccc(Cl)c1c32 | 44.9% | 98.6% | 78.1% | 81.6% | 82.6% | 69.8% | 55.5% | 85.2% | 84.8% | 86.7% | 54.4% | 75.4% | 90.5% | 79.2% | 75% | 65.7% | 103% | 84.3% |
| OCCn1cc(-c2nc(-c3c[nH]c4ncccc34)cs2)c2ccccc21 | 53.5% | 57.8% | 90.4% | 90.5% | 51.7% | 70.2% | 56.1% | 81.7% | 71.3% | 94.6% | 37.3% | 76% | 52.1% | 91.5% | 32.9% | 85.2% | 52% | 48% |
